Bioassay records: PubChem BioAssay, NMMLSC
Compounds with a hit are over-represented: about 1.2% of the library has one in this group of screens.
Avidin fluor = green autofluorescence of compounds with avidin beads – biophysical, 488/530 nm, flow cytometry, artefact control, profiling panel. compound fluorescence 488/530 nm; active compounds read high. fluorescence (KMESF) at 10 µM. hit rate 0.38% among 220,000. AID 1775, 2009; in the data active means fluorescence above about 47
RGS16-Gao HTS = modulators of RGS16 binding to Galphao, primary screen, biochemical, human proteins, multiplexed bead flow cytometry | AID 1441, 2008 | hit rate 0.38% among 220,000 | bead-based flow cytometry RGS16-Galphao binding, fluorescence; actives lie on both sides | binding response (% of control), % at 10 µM | Regulator of G-protein signaling 16 (Homo sapiens) + Guanine nucleotide-binding protein …;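 further: Galphao activated by GDP with aluminum fluoride before binding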
RGS4-Gao reg = modulators of RGS4 binding to Galphao, primary screen, biochemical, multiplexed bead flow cytometry | Guanine nucleotide-binding protein G(o) subunit alpha (Homo sapiens), P09471 | actives lie on both sides | binding response (% of control), % at 10 µM | hit rate 0.33% among 220,000 | AID 1415, 2008; in the data active means binding response below about 49% or above about 150%; inactive means in between;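 further: fluorescent Galphao activated with aluminum fluoride binding bead-coupled RGS4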
GSH fluor = compound fluorescence on glutathione beads, profiling panel, artefact control, biophysical, 488/530 nm, flow cytometry; AID 1776, 2009; fluorescence (KMESF) at 10 µM; GSH beads flow cytometry, compound fluorescence 488/530 nm; active compounds read high; hit rate 0.25% among 190,000; in the data active means fluorescence above about 89;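 further: glutathione beads carrying GST-tagged Bcl family fusion proteins plus one bare bead set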
RGS8-Gao = RGS8-Galphao binding modulators, primary screen, biochemical, multiplexed bead flow cytometry | Guanine nucleotide-binding protein G(o) subunit alpha (Homo sapiens), P09471 | actives lie on both sides | response (percent of control binding), % at 10 µM | hit rate 0.34% among 220,000 | AID 1423, 2008; in the data active means response below about 60% or above about 140%; inactive means in between;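 further: Galphao activated as the GDP aluminium fluoride complex binding bead-coupled RGS8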
RGS7-Gao reg = RGS7-Galphao binding modulators, primary screen, biochemical, multiplexed bead flow cytometry; hit rate 0.35% among 220,000; AID 1439, 2008; Guanine nucleotide-binding protein G(o) subunit alpha (Homo sapiens), P09471; binding response (% of control), % at 10 µM; actives lie on both sides; in the data active means binding response below about 49% or above about 150%; inconclusive means no clear call, values can overlap the other calls; inactive means in between;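 further: fluorescent Galphao held in activated GDP-AlF4 state binding bead-coupled RGS7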
RGS4-Gao HTS = modulators of RGS–Galpha-o binding, primary screen, biochemical, multiplexed beads, flow cytometry, RGS4/7/8/16/19 | shares compounds with RGS16-Gao HTS | multiplexed bead flow cytometry | RGS4–Galpha-o binding response, % at 10 µM | hit rate 99% among 1,600 | AID 1504, 2009;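 further: fluorescently labeled Galpha-o bound to GDP with aluminium fluoride binding biotinylated RGS beads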
Target sequence (P09471 whole entry, looked up): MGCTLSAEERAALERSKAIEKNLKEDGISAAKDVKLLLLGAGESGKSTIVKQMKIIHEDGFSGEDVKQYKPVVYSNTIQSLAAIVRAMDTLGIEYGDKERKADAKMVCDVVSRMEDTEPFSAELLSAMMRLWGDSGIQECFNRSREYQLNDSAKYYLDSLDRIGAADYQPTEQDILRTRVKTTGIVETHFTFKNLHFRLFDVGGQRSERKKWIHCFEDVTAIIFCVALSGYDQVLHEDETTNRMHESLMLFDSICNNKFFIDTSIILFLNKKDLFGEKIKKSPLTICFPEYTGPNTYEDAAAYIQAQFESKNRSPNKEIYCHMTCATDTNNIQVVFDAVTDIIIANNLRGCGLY
Target sequence (P49798 whole entry, looked up): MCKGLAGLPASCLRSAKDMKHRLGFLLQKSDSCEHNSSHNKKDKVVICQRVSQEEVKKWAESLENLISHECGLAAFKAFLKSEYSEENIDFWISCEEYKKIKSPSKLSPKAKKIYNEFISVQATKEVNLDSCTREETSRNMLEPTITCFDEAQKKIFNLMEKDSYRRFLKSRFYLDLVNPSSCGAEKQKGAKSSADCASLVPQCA
Avidin counter = disruption of biotin probe capture by avidin, counter-screen for RGS protein interaction modulators, biochemical, flow cytometry, bead-based; shares compounds with RGS16-Gao HTS; 1,700 tested, under 10 active; inhibition, % at 10 µM; AID 1783, 2009; streptavidin beads, fluorescein-biotin binding;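 active means inhibition above 50%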;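 further: median green fluorescence of gated singlet beads compared with DMSO control wells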
RGS8-Gao confirm = RGS8-Galphao binding modulators, confirmation, biochemical, multiplexed bead flow cytometry, single concentration. hit rate 3% among 1,700. bead-based flow cytometry RGS8-Galphao binding, fluorescence; actives lie on both sides. shares compounds with RGS16-Gao HTS. binding response (% of control), % at 10 µM. AID 1836, 2009; in the data active means binding response below about 72% or above about 130%; inactive means in between;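 further: Galphao activated as GDP AlF4 complex before binding bead RGS8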
RGS7-Gao confirm = RGS7-Galphao binding modulators, confirmation, biochemical, multiplexed bead flow cytometry, single concentration | hit rate 7.8% among 1,700 | response (percent of control binding), % at 10 µM | AID 1837, 2009 | shares compounds with RGS16-Gao HTS | bead-based flow cytometry RGS7-Galphao binding; actives lie on both sides; in the data active means response below about 75% or above about 130%; inactive means in between;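 further: fluorescent Galphao activated with GDP and aluminum fluoride binding bead-coupled RGS7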
RGS16-Gao conf = modulators of RGS16-Galphao protein binding, confirmation, biochemical, single concentration, multiplexed bead flow cytometry | shares compounds with RGS16-Gao HTS | bead-based flow cytometry; actives lie on both sides | hit rate 4% among 1,700 | response (% of control binding), % at 10 µM | AID 1838, 2009; in the data active means response below about 74% or above about 130%; inactive means in between;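 further: Galphao activated as the GDP aluminium fluoride complex binding bead-coupled RGS16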
RGS4-Gao confirm = modulators of RGS4-Galphao protein binding, confirmation, biochemical, single concentration, multiplexed bead flow cytometry; shares compounds with RGS16-Gao HTS; actives lie on both sides; binding response (% of control), % at 10 µM; hit rate 4% among 1,700; in the data active means binding response below about 74% or above about 130%; inactive means in between
RGS19-Gao single = regulators of RGS19-Galphao binding, confirmation, biochemical, single point, multiplexed bead flow cytometry; response (percent of control binding), % at 10 µM; hit rate 5% among 1,700; AID 1841, 2009; bead-based flow cytometry RGS19-Galphao binding; actives lie on both sides; shares compounds with RGS16-Gao HTS; in the data active means response below about 50% or above about 160%; inactive means in between
Hits are given with their value; – = inactive; ? = inconclusive; · = no result shown; [ ] = dose if it differs, or a comment. Unless noted, how the calls were made is not given here.

SMILES | Avidin fluor | RGS16-Gao HTS | RGS4-Gao reg | GSH fluor | RGS8-Gao | RGS7-Gao reg | RGS4-Gao HTS | Avidin counter | RGS8-Gao confirm | RGS7-Gao confirm | RGS16-Gao conf | RGS4-Gao confirm | RGS19-Gao single
COc1cc(OC)cc(C(=O)N2CCN(C(=O)COc3ccc4ccccc4c3)CC2)c1 | – | – | – | – | – | – | · | · | · | · | · | · | ·
C/C(=C\c1ccccc1)C(=O)NCc1ccco1 | – | – | – | – | – | – | · | · | · | · | · | · | ·
CCOC(=O)C1(Cc2cccc(OC)c2)CCN(Cc2cccc(OC)c2O)CC1 | – | – | – | – | – | – | · | · | · | · | · | · | ·
CC(C)C(NC(=O)c1ccco1)C(=O)OCC(=O)Nc1ccc(C(N)=O)cc1 (centres undefined) | – | – | – | – | – | ? | · | · | · | · | · | · | ·
COc1ccc(/C(C)=N/OCC(=O)N2CC3(C)CC2CC(C)(C)C3)cc1 (centres undefined) | – | – | 303.8[activator] | – | 281.6[activator] | 276.3[activator] | · | – | – | – | – | – | –
O=C(Nc1ccc(Cl)c(-c2nc3ccccc3[nH]2)c1)c1ccc2c(c1)OCO2 | – | 214.8[activator] | – | – | – | – | 107.3 | – | – | – | – | – | –
Cc1onc(-c2ccccc2Cl)c1C(=O)c1ccccc1 | – | -16 | -28 | · | 7.7 | ? | · | – | – | – | – | – | –
O=C(N/C(=C\c1ccc(-c2ccccc2)o1)C(=O)N1CCOCC1)c1ccccc1 | – | – | – | – | – | – | · | · | · | · | · | · | ·
O=C1C(=Cc2ccc(Br)o2)C(=O)c2ccccc21 | – | 8.3 | – | – | 32.1 | 1.6 | 53.4 | · | · | · | · | · | ·
C(=N\Nc1ccc2ccccc2n1)/c1ccc2c(c1)OCCO2 | – | – | – | – | 140.2[activator] | – | 111.2 | – | – | – | – | – | –
COC(=O)c1ccccc1NC(=O)c1ccc2c(c1)OCCO2 | – | 231[activator] | – | – | – | – | 134 | – | – | – | – | – | –
O=C(Nc1ccc(Oc2nnc(-c3ccccc3)c3ccccc23)cc1)c1ccccc1 | – | – | – | – | – | – | · | · | · | · | · | · | ·
O=C(Nc1ccccn1)NC1CCS(=O)(=O)C1 (centres undefined) | – | -92.4 | – | – | – | – | 75.9 | – | – | – | – | – | –
CC1=C(C(N)=O)C(c2cccs2)n2nc(-c3cccc(C)c3)nc2N1 (centres undefined) | – | – | 34 | – | 34 | 31 | · | – | – | – | – | – | –
CCCS(=O)(=O)N1CCN=C1SCc1cccnc1 | – | – | – | – | – | – | · | · | · | · | · | · | ·
